SENP6 inh – blocks the human protease SENP6; Q9GZR1; Recombinant SENP6 catalytic domain, aminoluciferin luminescence; inhibition, % at 10 µM; 330,000 compounds, 1.8% hits;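 active = inhibition above about 50% at the single tested dose, limit read from the data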
TRAIL sens C8 – sensitizes caspase-8 expressing cells to TRAIL; 360,000 compounds, 1% hits; inhibition (viability loss, TRAIL sensitization), % at 10 µM; AID 624354; NB7+C8 cells + TRAIL, ATPlite viability luminescence;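 active = compounds causing at least 50% loss of cell viability in the single-dose screen, relative to plate controls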
SENP7 block – inhibitors of human SENP7 protease | Q9BQF6 | recombinant SENP7, Z-RLRGG-aminoluciferin luminescence, 40 min | inhibition, % at 5 µM | 330,000 compounds, 1.5% hits;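 active = inhibition above about 50% at the single test dose, limit read from the data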
Target sequence (Q9BQF6 706-1050 limits assumed): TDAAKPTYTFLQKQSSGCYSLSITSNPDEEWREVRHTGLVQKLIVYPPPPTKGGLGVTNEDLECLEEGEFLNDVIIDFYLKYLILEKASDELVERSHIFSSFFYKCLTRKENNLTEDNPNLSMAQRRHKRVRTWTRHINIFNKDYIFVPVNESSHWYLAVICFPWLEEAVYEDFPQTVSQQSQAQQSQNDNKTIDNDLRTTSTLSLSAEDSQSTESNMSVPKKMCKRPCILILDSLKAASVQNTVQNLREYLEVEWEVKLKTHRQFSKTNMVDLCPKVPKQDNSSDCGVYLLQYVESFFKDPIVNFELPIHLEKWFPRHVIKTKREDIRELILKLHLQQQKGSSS
SENP8 block-1 – blocks the human protease SENP8. purified SENP8, Z-RLRGG-aminoluciferin cleavage, luminescence. inhibition, % at 10 µM. 330,000 compounds, 1.2% hits. AID 2540; in the data active = inhibition above about 50%
Target sequence (Q96LD8 whole entry, looked up): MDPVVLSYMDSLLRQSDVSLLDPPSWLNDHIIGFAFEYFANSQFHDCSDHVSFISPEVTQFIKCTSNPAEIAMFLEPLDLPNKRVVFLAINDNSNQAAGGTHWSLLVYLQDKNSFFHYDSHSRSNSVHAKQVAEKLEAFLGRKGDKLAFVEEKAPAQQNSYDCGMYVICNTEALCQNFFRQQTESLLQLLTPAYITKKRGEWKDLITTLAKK
PPC-1+TRAIL kill – kills PPC-1 cancer cells in the presence of TRAIL; PPC-1 cells + TRAIL, ATPLite viability luminescence; 220,000 compounds, 0.41% hits; AID 1443; cell killing (% activity), % at 4 µM or 5 µM;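 active = cell killing above 50% in the first pass at 4 µM, then a duplicate retest at 5 µM averaging 50% or more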
SENP8 block-2 – blocks human SENP8 cleavage of Nedd8 substrate | Q96LD8 | recombinant SENP8, Nedd8 substrate fluorescence | inhibition, % at 20 µM | 360,000 compounds, 0.64% hits; in the data active = inhibition mostly above about 40%, no sharp cut-off; inactive = mostly below about 27%
SENP8 confirm – human SENP8 inhibition, confirmed; shares compounds with SENP7 block; Recombinant SENP8, Z-RLRGG-aminoluciferin luminescence, 60 min; inhibition, % at 12.5 µM; 6,200 compounds, 40% hits;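 active = mean inhibition across replicates above about 50%, limit read from the data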
SENP6 confirm – human SENP6 inhibition, confirmed | recombinant SENP6, Z-RLRGG-aminoluciferin luminescence | shares compounds with SENP7 block | inhibition, % at 12.5 µM | 6,200 compounds, 58% hits
SENP7 conf – confirmation of human SENP7 protease inhibitors. shares compounds with SENP7 block. recombinant SENP7, Z-RLRGG-aminoluciferin luminescence, 40 min. inhibition, % at 12.5 µM. 6,200 compounds, 69% hits. AID 488917
Casp3 select – selectivity test for SENP inhibitors: human caspase-3 inhibition. shares compounds with SENP7 block. purified caspase-3, Z-DEVD-aminoluciferin luminescence, 60 min. inhibition, % at 12.5 µM. 6,200 compounds, 60% hits;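 active = mean inhibition above about 50%, limit read from the data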
Luc interf – counter-screen for SENP inhibitors: luminescence interference; inhibition, % at 12.5 µM; shares compounds with SENP7 block; Pre-incubated SENP8/Z-RLRGG-aminoluciferin, luciferase luminescence interference; 6,200 compounds, 39% hits;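 active = mean inhibition above about 50% when retested at one dose, limit read from the data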
Large screens that a line does not name were inactive (follow-up assays come after a bar, where shown). In the library only some 3% were active in any assay of this set; here they are far more common.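 Rule for the calls, unless noted: active = mean inhibition above about 50% in the one-dose retest (limit read from the data); inactive = the rest.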

O=[N+]([O-])c1cccc(-c2cnc3ccccc3n2)c1	none
CCN1CC(CN(C)Cc2nc(-c3ccc(OC)c4ccccc34)oc2C)CC1=O (centres undefined)	none
O=C1NNC(c2ccccc2)=N/C1=C\c1ccco1	none
c1cc2[nH]snc2c2nc(C3CC3)nc12	SENP6 inh 55 | SENP8 confirm inactive | SENP6 confirm inactive | SENP7 conf inactive | Casp3 select inactive | Luc interf inactive
CCOc1ccc(-c2nnn(CC(=O)Nc3ccccc3OC)n2)cc1OCC	SENP7 block 63 | SENP8 confirm inactive | SENP6 confirm inactive | SENP7 conf inactive | Casp3 select inactive | Luc interf inactive
Nc1ccccc1-c1nc2ccccc2s1	SENP6 inh 76, SENP7 block 59, SENP8 block-1 54 | SENP8 confirm 61 | SENP6 confirm 83 | SENP7 conf 96 | Casp3 select 55 | Luc interf inactive
CC(C)(C)C1C=C(Sc2ccccc2)C(=O)O1 (centres undefined)	none
CCOC(=O)c1cc2cc3ccccc3cc2[nH]1	SENP6 inh 54.4 | SENP8 confirm inactive | SENP6 confirm inactive | SENP7 conf inactive | Casp3 select inactive | Luc interf inactive
FC(F)(F)c1cccc(-c2nc3nc(Cl)c(Cl)nc3[nH]2)c1	SENP6 inh 95, TRAIL sens C8 53, SENP7 block 92, SENP8 block-1 93 | SENP8 confirm 97 | SENP6 confirm 98 | SENP7 conf 102 | Casp3 select 92 | Luc interf 87
Cc1ccc(Nc2nc3nonc3[nH]c2=O)cc1	SENP7 block 59.9, SENP8 block-1 59.7 | SENP8 confirm 75.1 | SENP6 confirm 66.3 | SENP7 conf 84.5 | Casp3 select 74.1 | Luc interf 70.9
Cc1ccc(C)c(NC(=O)c2cc3ccccc3o2)c1	SENP7 block 53 (no result: PPC-1+TRAIL kill) | SENP8 confirm 52 | SENP6 confirm inactive | SENP7 conf 78 | Casp3 select 58 | Luc interf inactive
Cc1cc(-c2ccc(S(=O)(=O)N3CCCCC3)s2)on1	none (no result: PPC-1+TRAIL kill)
COc1ccc(OCc2cccc(C(=O)O)c2)cc1	SENP6 inh 97.6, TRAIL sens C8 61.9, SENP7 block 99.5, SENP8 block-1 96.5 | SENP8 confirm 99.9 | SENP6 confirm 100.9 | SENP7 conf 103.3 | Casp3 select 99.3 | Luc interf 99.2
CCOC(=O)/C(C)=N/NC(=O)c1ccc([N+](=O)[O-])cc1	none
COc1cccc(C(=O)O/N=C(\N)c2ccncc2)c1	TRAIL sens C8 52.9, SENP7 block 67.4 | SENP8 confirm inactive | SENP6 confirm inactive | SENP7 conf 78.1 | Casp3 select 82.6 | Luc interf 58.9
CCc1ccc(O)c(-c2cc(C(=O)Nc3cccnc3)[nH]n2)c1	none
Cc1ccc2sc(N(CCCN(C)C)C(=O)c3ccc(S(=O)(=O)N(C)C)cc3)nc2c1C	none
Cc1cccc(/C(N)=N/OC(=O)CCC2CCCCC2)c1	SENP6 inh 82.7 | SENP8 confirm 67.3 | SENP6 confirm 90.2 | SENP7 conf 98.3 | Casp3 select 86.4 | Luc interf 82.7
O=C(OCCN1CCOCC1)c1ccc(Cl)cc1Cl	none (no result: PPC-1+TRAIL kill)
Cc1nc2ccc(-c3nc4cc(N)ccc4o3)cc2[nH]1	TRAIL sens C8 60.2, SENP7 block 76.8, SENP8 block-1 54.3 | SENP8 confirm inactive | SENP6 confirm 77.6 | SENP7 conf 95.9 | Casp3 select 89.5 | Luc interf 57.8
O=C(Nc1ccc(Cl)cn1)c1cc2ccccc2o1	SENP6 inh 74, SENP7 block 79, SENP8 block-1 59 | SENP8 confirm inactive | SENP6 confirm 64 | SENP7 conf 82 | Casp3 select 70 | Luc interf inactive
COc1ccc(C(CCN(Cc2ccc(OC)c(OC)c2)C(C)=O)c2ccccc2)cc1 (centres undefined)	none
CCCn1nc(C(=O)N2CCN(S(=O)(=O)c3ccc(C)c(C)c3)CC2)c2ccccc2c1=O	none (no result: PPC-1+TRAIL kill)
Nc1ccc2nc(-c3ccccn3)[nH]c2c1	SENP6 inh 52, SENP7 block 52 | SENP8 confirm inactive | SENP6 confirm 51 | SENP7 conf 79 | Casp3 select 82 | Luc interf inactive
C/C(=N\OC(=O)NC(C)C)c1sc(-c2ccc(Cl)cc2)nc1C	SENP7 block 59 | SENP8 confirm 53 | SENP6 confirm 60 | SENP7 conf 84 | Casp3 select 74 | Luc interf 51
COc1ccc(NC(=O)Cc2ccccc2)cn1	none
COc1ccc(C(=O)OCC(=O)NCC2CCCO2)c(F)c1 (centres undefined)	none (no result: PPC-1+TRAIL kill)
O=C(Nc1ccccc1)Oc1ccc[nH]c1=O	SENP6 inh 74 | SENP8 confirm inactive | SENP6 confirm inactive | SENP7 conf inactive | Casp3 select inactive | Luc interf inactive
CS(=O)(=O)Nc1cccc(-c2ccc3nncn3c2)c1	none (no result: SENP6 inh, SENP7 block, SENP8 block-1, PPC-1+TRAIL kill)
O=c1c2c(nc3cc(-c4ccccc4)[nH]n13)CCS2	SENP6 inh 78, SENP8 block-1 69 | SENP8 confirm inactive | SENP6 confirm inactive | SENP7 conf inactive | Casp3 select inactive | Luc interf inactive
CCN1CCCC1CNCc1cccc(OC)c1OCc1ccc(F)cc1 (centres undefined)	none
COC(=O)Nc1ccc(OCc2ccccc2)cc1	SENP6 inh 72.8 | SENP8 confirm 52.9 | SENP6 confirm 50.9 | SENP7 conf 82.2 | Casp3 select 62.9 | Luc interf inactive
O=C(NC(=S)NC1CCS(=O)(=O)C1)c1ccccc1 (centres undefined)	none (no result: PPC-1+TRAIL kill)
CCC(=O)Nc1nnc(-c2ccccn2)o1	none
Clc1ccc(-n2nnc(-c3cccnc3Cl)n2)cc1Cl	SENP7 block 57 | SENP8 confirm inactive | SENP6 confirm inactive | SENP7 conf inactive | Casp3 select inactive | Luc interf inactive

Compound activity deposited in PubChem BioAssay by Sanford-Burnham Center for Chemical Genomics.
